HCV inhibitor – qHTS Assay for Inhibitors of Hepatitis C Virus (HCV) | Huh7.5.1 HCVcc-Cre infection, luciferase reporter, 44 h | Potency, µM (top dose mostly 41.8 µM), for inactives: at the highest dose activity change, negative = inhibition, actives largely listed as inhibitors | actives 3.4% (n = 340,000) | AID 651820, 2012; active = well fitted inhibition curve with a large enough effect; inconclusive = small, poorly fitted or top-dose-only effect, or another doubt; inactive = no such curve, though single readings can be large or run the other way; note: potency is the fitted concentration of half-maximal effect
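Whole-lifecycle infectious HCVcc-Cre system; cells 1,000/well, compound then virus (~0.5 moi) added 4 h after plating, 44 h culture. Luciferase read 15 sec following 15 min substrate incubation, room temp.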
VACV Venus inh – qHTS for Stage-Specific Inhibitors of Vaccinia Orthopoxvirus: Venus Reporter Primary qHTS. Potency, µM (doses to about 36.5 µM), without a hit: at the highest dose activity change, negative = inhibition, usual class: inhibitors. Vaccinia virus Venus reporter expression, fluorescence. AID 720580, 2013. actives 0.46% (n = 330,000); calls by dose curve; tested in A549 cells; note: potency is the fitted concentration of half-maximal effect; nearly all actives have a fitted effect of over 30% in size
FMDV antiviral – High Throughput Screening for Foot and Mouth Disease Virus Antivirals; FMDV antiviral cell-based qHTS; AID 1159524, 2015; Potency, µM (series often up to 57.9 µM), inactives show at the highest dose activity change, negative = inhibition, actives largely listed as inhibitors; actives 1.2% (n = 410,000); calls by dose curve; tested in HEK293T cells; note: read-out not given here; potency is the fitted concentration of half-maximal effect; nearly all actives have a fitted effect of over 45% in size
HCMV inh – qHTS Assay for inhibitors of the human cytomegalovirus (HCMV). HFF cells, HCMV-luciferase reporter, 72 h; hits give low values. activity change, negative = inhibition, % at 57.5 µM. actives 4.5% (n = 410,000); in the data active = activity change below about -60%; inconclusive = no clear call, values can overlap the other calls; inactive = above about -39%
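Screen run at 2 compound doses on HFFs infected with reporter HCMV, MOI 1 PFU/cell. Luciferase activity from cell lysates at 72 h post infection gave inhibition relative to buffer-only and Salinomycin wells.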
Vaccinia mCherry – qHTS for Stage-Specific Inhibitors of Vaccinia Orthopoxvirus: mCherry Reporter Primary qHTS. Potency, µM (doses to about 36.5 µM), inactives show at the top dose activity change, negative = inhibition, actives largely listed as inhibitors. Vaccinia virus mCherry reporter infection, fluorescence. actives 0.63% (n = 310,000); calls by dose curve; tested in A549 cells; note: potency is the fitted concentration of half-maximal effect; nearly all actives have a fitted effect of over 35% in size
* hit, by the source's call; i = inactive; ? = inconclusive; · = no result shown; [ ] = remark or other dose. Sampled rows, rich in hits. Any-hit rate of the full collection: about 7.3%. % is set by controls: 0 for no effect and ±100 for the full control effect.

SMILES	HCV inhibitor	VACV Venus inh	FMDV antiviral	HCMV inh	Vaccinia mCherry
Cc1ccc(CN(Cc2ccc(C)o2)C(=S)NCC(=O)O)cc1	2.2%	-7.2%	-9.7%	?	-9.2%
CC(=O)/C(N=Nc1cc2c(cc1[N+](=O)[O-])OCCO2)=C(\C)O	0.7%	0.4%	-4.6%	18.7	-0.4%
Nc1c(Cl)ncnc1NCCc1ccc(O)cc1	6.31µM*	-14.8%	-25.3%	-69.8*	?
O=S(=O)(NCCOC12CC3CC(CC(C3)C1)C2)c1cccc2nsnc12	17.2%	-29.2%	-6.7%	-20.9	·
Cc1ccccc1NC(=O)CSC1=C(C#N)C(c2ccsc2)CC(=O)N1 (configuration not stated)	?	?	-24.3%	-62.3*	·
COc1ccc(C(=O)Nc2ccc(Cl)c(S(=O)(=O)Nc3ccccc3OC)c2)cc1	?	?	-8.8%	-92.5*	?
COc1cc(Nc2ncc3c(n2)CCN(C(=O)Nc2ccc(C(C)C)cc2)C3)cc(OC)c1OC	·	-22.2%	-18.5%	?	-10.4%
CCCCN(CC)CCNC(=O)c1cc2c(=O)n(C)c3ccccc3c2s1	?	-8.2%	-9.9%	150.2	?
Cc1ccc2nccc(/C=C/c3ccc(N(C)C)cc3)c2c1	·	13.6%	·	·	-24.0%
O=C1c2ccccc2C(=O)C1c1ccc(O)cc1	?	11.7%	3.8%	-61.4*	-6.5%
O=C(CBr)c1ccc(Oc2ccc(C(=O)C[n+]3cccc(Br)c3)cc2)cc1	·	8.4%	·	·	50.2%
Cc1ccc(CCNC(=O)c2sc3ncccc3c2-n2c(C)ccc2C)cc1	·	-17.4%	-25.0%	32.9	-16.5%
Cc1nnc(N2CCN(c3cccc(C(F)(F)F)c3)CC2)c2c1nnn2Cc1ccccc1	·	?	?	4.5	-21.8%
CCN(CC)c1ccc(NC(=O)c2cnn(CC)c2)cc1	?	-28.4%	4.7%	-36.0	·
COC(=O)c1ccc(S(=O)(=O)NCCSc2nnc3c4ccccc4n(C)c3n2)cc1	10µM*	·	-1.5%	15.7	·
CCC(=O)Nc1cccc(C(=O)c2ccccc2)c1	-1.5%	-18.5%	·	-17.7	-28.9%
CS(=O)(=O)Nc1cccc2cccnc12	24.2%	-10.7%	-0.7%	29.4	·
Cc1ccc(-n2ncc3c(N4CCC5(CC4)OCCO5)ncnc32)c(C)c1	?	-7.2%	39.8µM*	54.0	-1.6%
COc1cccc(C(=O)N2CCOCC2)c1	-9.6%	-7.0%	5.8%	-22.2	-3.0%
CCNc1nc(NCC)n2c(SC(C(=O)Nc3cc(Cl)cc(Cl)c3)c3ccccc3)nnc2n1 (configuration not stated)	?	4.0%	-0.6%	-101.0*	-8.6%
CN(C)C(=O)c1ccc(NC(=O)c2cccc(S(=O)(=O)N3CCN(Cc4ccccc4)CC3)c2)cc1	?	·	?	17.7	·
Cc1ccc(NC(=O)C2CCCN(c3cnccn3)C2)cc1Cl (configuration not stated)	·	-5.6%	-11.5%	-16.7	-5.9%
Cc1cc(N2CCCCC2)nc2ccc(NC(=O)c3ccc(Br)o3)cc12	3.98µM*	-27.7%	39.8µM*	-8.5	?
Cc1nn(C)c(C(=O)NCc2ccc(Cl)cc2)c1Cl	?	-19.1%	?	-79.8*	-23.6%
COc1cccc(-c2ccc3c(N)c(C(=O)c4ccc(F)cc4)sc3n2)c1	·	-5.5%	11.8%	-38.7	-11.2%
SMILES	HCV inhibitor	VACV Venus inh	FMDV antiviral	HCMV inh	Vaccinia mCherry
CCOc1ccc(-c2cn(-c3ccccc3OC)c(=S)[nH]2)cc1	?	-18.1%	-7.4%	-80.5*	-27.7%
Cc1cccc(-n2cc(-c3ccccc3)c3c(NC(C)C)ncnc32)c1	·	-10.4%	?	-19.8	i
CCN1/C(=C/c2sc(-c3ccccc3C)c[n+]2C)Sc2ccccc21	3.55µM*	?	11.2µM*	-96.7*	?
COc1ccc(-c2oc3ccccc3c2C(=O)OCc2ccc([N+](=O)[O-])cc2)cc1	4.7%	-28.6%	-24.4%	-62.1*	-1.3%
COc1ccc(-c2nsc(NC(=O)COc3ccc(C)c(C)c3)n2)cc1	·	4.0%	-10.8%	28.7	0.9%
CCn1c(=NC(=O)CS(=O)(=O)c2ccc(C)cc2)sc2cccc(OC)c21	?	-23.1%	?	-62.4*	-31.0%
CC1(c2ccc3ccccc3c2)NC(=O)N(CC(=O)Nc2cccc(S(=O)(=O)N3CCOCC3)c2)C1=O (configuration not stated)	6.2%	-4.2%	35.5µM*	?	-19.3%
CCc1nc(Nc2ccc(F)cc2)c2oc3ccccc3c2n1	10µM*	·	?	-22.6	·
C[C@@H](C(=O)NC1CCCC1)N1C(=O)N2CCc3c([nH]c4ccccc34)[C@@]2(C)C1=O	10µM*	-13.2%	-38.9%	16.3	-11.6%
CCOC(=O)C1=Nc2ccccc2C1=[N+]=[N-]	?	?	-0.5%	-100.4*	?
CC(=O)Nc1ccc(NC(=O)COC(=O)c2c3c(nc4ccccc24)CCN(Cc2ccccc2)C3)cc1	12.6µM*	-28.8%	?	25.7	?
CCOC(=O)c1ccc(N=C2SC(C(=O)Nc3ccc(C(=O)O)cc3)CC(=O)N2Cc2cccs2)cc1 (configuration not stated)	28.5%	-10.9%	-21.0%	-70.9*	i
CCOC(=O)C1=C(N)Oc2cc(O)ccc2C1c1cccc([N+](=O)[O-])c1 (configuration not stated)	?	-25.6%	20µM*	-68.7*	-29.2%
CCOC(=O)N1CCN(c2ncc3c(n2)CC(c2ccc(OC)c(OC)c2)CC3=O)CC1 (configuration not stated)	·	-11.9%	14.1µM*	-9.2	-20.3%
Cc1cccc(N2CCN(C(=O)C3CCCN(S(=O)(=O)c4ccc(Br)s4)C3)CC2)c1C (configuration not stated)	·	-9.6%[7.34 µM]	?	-61.7*	-14.3%[7.34 µM]
COc1ccccc1CNC(=O)C1CCN(S(=O)(=O)c2cccc3cccnc23)CC1	-7.2%	-8.6%	0.0%	-70.8*	8.2%
CC(=O)c1ccc(N2CCN(S(=O)(=O)c3ccc4c(c3)CC(C)N4C(=O)C3CCC3)CC2)cc1 (configuration not stated)	·	-28.8%	?	-2.2	-14.0%
Cc1c(C(=O)Nc2ccc(-c3nnc4n3CCCCC4)cc2)oc2ccc(Br)cc12	11.2µM*	-16.8%	0.0%	?	-4.3%
Cn1ncc2c(N3CCN(c4ccccc4F)CC3)ncnc21	?	-12.4%	?	?	-23.1%
Cc1ccc(NC(=O)c2cc(S(=O)(=O)N3CCc4ccccc43)ccc2F)cc1Cl	·	-22.1%	-15.3%	13.5	-5.7%
COc1ccc(N2CCN(C(=O)C3CCN(S(=O)(=O)c4cn(C)cn4)CC3)CC2)cc1	·	-7.7%	-9.7%	-72.4*	-10.7%
Cc1ccc(S(=O)(=O)N2CCN(c3nc(-n4cccn4)nc4ccccc34)CC2)cc1	·	-7.9%	·	·	-8.8%

Compound activity from PubChem BioAssay.
